Results from PubChem BioAssay.
The source made the active and inactive calls.

Legend:
Albumin (Bos taurus) = Albumin (Bos taurus) (UniProt P02769); assay: bovine serum albumin binders on microarray, profiling panel, artefact control for SMM control protein annotation, biochemical, small-molecule microarray, Alexa647 label, 635/667 nm fluorescence (AID 1118); settings: BSA-A647 binding, fluorescence 635 nm, higher = more signal;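 also: score merges 667 nm emission intensity and signal-to-noise per printed compound spot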
[1] = small-molecule microarray binders of probe aXIP, primary screen, biochemical, NeuroSMM set, 635/667 nm fluorescence (AID 1119); settings: higher = more signal, called active from +8 up or from −8 down;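 also: probe is the protein aXip251-270 applied at 1 µg/mL to compound-printed slides; binding of probe to printed compounds measured as 667 nm fluorescence plus signal to noise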
[2] = small-molecule binders of probe aNOTCH3, primary screen, biochemical, small-molecule microarray, 635/667 nm fluorescence (AID 1120); settings: higher = more signal;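 also: probe is a biotin-tagged antibody raised against NOTCH3 rather than NOTCH3 protein; score merges spot fluorescence near 667 nm with spot signal to noise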
[3] = small-molecule binders of probe aNOTCH2, primary screen, biochemical, small-molecule microarray, 635/667 nm fluorescence (AID 1121); settings: higher = more signal;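 also: score merges feature fluorescence read at 667 nm with its signal to noise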
[4] = biological target: Carbonic anhydrase 2 (Homo sapiens) (UniProt P00918); assay: CAII small-molecule binders, profiling panel, biochemical, small-molecule microarray, Alexa647-labelled CAII (AID 1122); settings: CAII-A647 binding fluorescence, higher = more signal
[5] = COS7 lysate on small-molecule microarray, probe aHis, 635 nm (AID 1123); settings: COS7 cell lysate, fluorescence, higher = more signal;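 also: z-score combines 667nm fluorescence intensity with signal-to-noise per printed compound spot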
[6] = compound binding in COS7 lysate, probe aLAP1, primary screen, cell lysate, small-molecule microarray (AID 1124); settings: probe aLAP1, fluorescence, higher = more signal;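 also: lysate comes from COS7 cells expressing LAP1 and is applied at 0.3 µg/mL; score merges spot fluorescence near 667 nm with signal-to-noise over triplicate slides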
Sam68 (KHDRBS1) = assay: Sam68 small-molecule binders, primary screen, biochemical, small-molecule microarray, 635 nm fluorescence (AID 1125); settings: small-molecule microarray binding, higher = more signal;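 also: score merges 667 nm channel intensity with signal to noise over triplicate slides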
[7] = tested on: Chordin-like protein 2 (CHRDL2); assay: CHRDL2 small-molecule binders, primary screen, biochemical, small-molecule microarray, 635 nm fluorescence (AID 1126); settings: small-molecule microarray binding, fluorescence 635 nm; higher = more signal;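 also: printed compound slides probed with Chrdl2 protein at 4 µg/mL for 1 h at 4 C; score merges 667 nm emission intensity with signal to noise over three replicate slides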
[8] = biological target: Concanavalin-A (Canavalia ensiformis) (UniProt P02866); assay: ConA small-molecule binders, primary screen, artefact control for SMM control protein annotation, biochemical, small-molecule microarray, Alexa647 label, 635 nm (AID 1127); settings: ConA-A647 binding fluorescence, higher = more signal;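 also: z combines 667 nm emission intensity with signal-to-noise across three replicate slides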
[9] = anti-His antibody binders, primary screen, artefact control for SMM control protein annotation, biochemical, small-molecule microarray, 635 nm fluorescence (AID 1128); settings: anti-His Alexa647 antibody binding, higher = more signal;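 also: score merges feature fluorescence with signal-to-noise for each printed compound spot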
[10] = tested on: Human papillomavirus type 1a E7 protein (residues 1-88); assay: HPV1a E7 small-molecule binders, primary screen, biochemical, small-molecule microarray, residues 1-88, 635 nm (AID 1129); settings: small-molecule microarray binding, fluorescence 635 nm; higher = more signal
[11] = biological target: Focal adhesion kinase 1 (Homo sapiens) (UniProt Q05397); assay: small-molecule microarray binders of FAK, primary screen, biochemical, 635/667 nm fluorescence, BSA, DTT (AID 1130); settings: PTK2 binding, 635 nm fluorescence, higher = more signal;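 also: composite of spot emission at 667 nm and signal to noise over triplicate slides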
[12] = tested on: Fibrinogen (Alexa647-labelled); assay: fibrinogen binders on compound microarrays, profiling panel, artefact control for SMM control-protein annotation, biochemical, small-molecule microarray, 635/667 nm fluorescence (AID 1131); settings: fibrinogen-A647 binding fluorescence, higher = more signal;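 also: z-score merges 667 nm fluorescence with per-spot signal-to-noise over triplicate slides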
[13] = biological target: Follistatin (Homo sapiens) (UniProt P19883); assay: follistatin binders on small-molecule microarrays, primary screen, biochemical, small-molecule microarray, 635/667 nm fluorescence (AID 1132); settings: FST binding, 635 nm fluorescence, higher = more signal
[14] = biological target: Fibroblast growth factor 2 (Homo sapiens) (UniProt P09038); assay: FGF2 binders on small-molecule microarrays, primary screen, biochemical, small-molecule microarray, 635/667 nm fluorescence (AID 1133); settings: small-molecule microarray binding, FGF2, fluorescence 635/667; higher = more signal
[15] = mitochondrial membrane potential change in A549 cells, profiling panel, cell-based, JC-1 fluorescence, basal, 24 h, 100 nL (AID 1138); settings: higher = more signal;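 also: A549 lung adenocarcinoma cells under basal conditions with no added stimulus; test concentration not given here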
Lefty1 = Lefty1 binders on small-molecule microarrays, primary screen, biochemical, small-molecule microarray, 635/667 nm fluorescence (AID 1139); settings: small-molecule microarray binding, fluorescence 635/667; higher = more signal
[16] = tested on: wheat germ agglutinin (Triticum aestivum), Alexa647-labelled; assay: wheat germ agglutinin binders on compound microarrays, profiling panel, artefact control for SMM control-protein annotation, biochemical, small-molecule microarray, 635/667 nm fluorescence (AID 1140); settings: WGA-A647 binding, 635 nm fluorescence, higher = more signal;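 also: score merges 667 nm feature emission with signal to noise over triplicate slides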
[17] = biological target: Luciferin 4-monooxygenase (Photinus pyralis) (UniProt P08659); assay: firefly luciferase enzyme inhibitors, primary screen, biochemical, luminescence, purified enzyme, 2006 set (AID 1141); settings: SteadyGlo luminescence, 30 min, higher = more signal, called active from +8 up or from −8 down;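 also: cell-free assay with purified firefly luciferase at 100 ng per well in PBS; test concentration not given here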
Chain of Luciferin 4-monooxygenase (Photinus pyralis) (P08659 whole entry, looked up): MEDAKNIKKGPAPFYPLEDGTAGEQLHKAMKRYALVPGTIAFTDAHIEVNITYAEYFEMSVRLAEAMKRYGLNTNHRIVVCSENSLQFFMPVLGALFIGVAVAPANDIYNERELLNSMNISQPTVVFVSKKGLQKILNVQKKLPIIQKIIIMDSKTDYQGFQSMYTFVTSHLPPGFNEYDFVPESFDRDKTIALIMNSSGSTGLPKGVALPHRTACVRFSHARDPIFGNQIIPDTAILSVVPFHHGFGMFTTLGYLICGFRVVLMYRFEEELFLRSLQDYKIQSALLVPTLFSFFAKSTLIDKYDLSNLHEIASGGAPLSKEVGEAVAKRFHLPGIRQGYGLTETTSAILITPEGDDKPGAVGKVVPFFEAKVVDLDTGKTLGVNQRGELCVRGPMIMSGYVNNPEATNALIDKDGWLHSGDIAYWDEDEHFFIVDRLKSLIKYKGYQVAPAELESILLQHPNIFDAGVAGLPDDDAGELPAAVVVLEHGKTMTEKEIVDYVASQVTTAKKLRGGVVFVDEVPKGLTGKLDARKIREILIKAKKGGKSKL

Chain of Concanavalin-A (Canavalia ensiformis) (P02866 whole entry, looked up): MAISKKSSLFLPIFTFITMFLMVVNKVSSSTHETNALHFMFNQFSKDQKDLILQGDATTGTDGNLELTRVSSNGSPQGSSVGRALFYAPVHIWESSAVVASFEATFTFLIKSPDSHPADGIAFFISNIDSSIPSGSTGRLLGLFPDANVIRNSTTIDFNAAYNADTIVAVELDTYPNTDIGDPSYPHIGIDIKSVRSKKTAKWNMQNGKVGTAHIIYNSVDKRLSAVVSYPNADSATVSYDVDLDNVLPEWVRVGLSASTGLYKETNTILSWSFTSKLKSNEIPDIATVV
Chain of Albumin (Bos taurus) (P02769 whole entry, looked up): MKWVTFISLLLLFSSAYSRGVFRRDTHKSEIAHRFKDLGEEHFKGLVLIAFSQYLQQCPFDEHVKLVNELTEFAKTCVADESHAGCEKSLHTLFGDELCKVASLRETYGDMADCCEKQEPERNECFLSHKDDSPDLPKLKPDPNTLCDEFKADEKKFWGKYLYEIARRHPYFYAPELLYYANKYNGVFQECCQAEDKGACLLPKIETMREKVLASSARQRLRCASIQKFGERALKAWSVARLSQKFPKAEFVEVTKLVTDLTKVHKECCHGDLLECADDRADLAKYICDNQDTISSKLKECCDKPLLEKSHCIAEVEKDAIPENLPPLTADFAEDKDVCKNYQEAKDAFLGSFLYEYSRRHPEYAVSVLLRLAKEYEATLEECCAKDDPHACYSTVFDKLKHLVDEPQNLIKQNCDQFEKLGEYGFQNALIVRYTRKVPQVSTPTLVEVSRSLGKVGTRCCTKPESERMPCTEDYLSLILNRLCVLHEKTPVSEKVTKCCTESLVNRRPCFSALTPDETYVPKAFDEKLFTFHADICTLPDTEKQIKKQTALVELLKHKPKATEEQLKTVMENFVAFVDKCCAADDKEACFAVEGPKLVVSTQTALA
Chain of Follistatin (Homo sapiens) (P19883 whole entry, looked up): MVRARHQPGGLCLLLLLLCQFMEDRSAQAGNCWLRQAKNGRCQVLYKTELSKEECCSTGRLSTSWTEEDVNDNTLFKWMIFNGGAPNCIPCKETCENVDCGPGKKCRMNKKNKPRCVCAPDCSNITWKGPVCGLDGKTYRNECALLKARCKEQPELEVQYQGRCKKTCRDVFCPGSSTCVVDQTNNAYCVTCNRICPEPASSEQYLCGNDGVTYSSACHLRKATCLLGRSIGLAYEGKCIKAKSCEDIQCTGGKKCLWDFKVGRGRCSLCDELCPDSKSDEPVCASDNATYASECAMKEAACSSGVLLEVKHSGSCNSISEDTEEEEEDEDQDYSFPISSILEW
Chain of Fibroblast growth factor 2 (Homo sapiens) (P09038 whole entry, looked up): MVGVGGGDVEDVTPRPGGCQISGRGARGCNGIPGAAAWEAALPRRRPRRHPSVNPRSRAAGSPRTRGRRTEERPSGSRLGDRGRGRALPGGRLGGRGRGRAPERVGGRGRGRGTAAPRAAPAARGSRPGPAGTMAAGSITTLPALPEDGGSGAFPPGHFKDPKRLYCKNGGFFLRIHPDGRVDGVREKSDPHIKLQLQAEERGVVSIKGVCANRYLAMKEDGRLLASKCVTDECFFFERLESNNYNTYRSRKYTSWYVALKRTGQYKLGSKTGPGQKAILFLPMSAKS
Chain of Focal adhesion kinase 1 (Homo sapiens) (Q05397 whole entry, looked up): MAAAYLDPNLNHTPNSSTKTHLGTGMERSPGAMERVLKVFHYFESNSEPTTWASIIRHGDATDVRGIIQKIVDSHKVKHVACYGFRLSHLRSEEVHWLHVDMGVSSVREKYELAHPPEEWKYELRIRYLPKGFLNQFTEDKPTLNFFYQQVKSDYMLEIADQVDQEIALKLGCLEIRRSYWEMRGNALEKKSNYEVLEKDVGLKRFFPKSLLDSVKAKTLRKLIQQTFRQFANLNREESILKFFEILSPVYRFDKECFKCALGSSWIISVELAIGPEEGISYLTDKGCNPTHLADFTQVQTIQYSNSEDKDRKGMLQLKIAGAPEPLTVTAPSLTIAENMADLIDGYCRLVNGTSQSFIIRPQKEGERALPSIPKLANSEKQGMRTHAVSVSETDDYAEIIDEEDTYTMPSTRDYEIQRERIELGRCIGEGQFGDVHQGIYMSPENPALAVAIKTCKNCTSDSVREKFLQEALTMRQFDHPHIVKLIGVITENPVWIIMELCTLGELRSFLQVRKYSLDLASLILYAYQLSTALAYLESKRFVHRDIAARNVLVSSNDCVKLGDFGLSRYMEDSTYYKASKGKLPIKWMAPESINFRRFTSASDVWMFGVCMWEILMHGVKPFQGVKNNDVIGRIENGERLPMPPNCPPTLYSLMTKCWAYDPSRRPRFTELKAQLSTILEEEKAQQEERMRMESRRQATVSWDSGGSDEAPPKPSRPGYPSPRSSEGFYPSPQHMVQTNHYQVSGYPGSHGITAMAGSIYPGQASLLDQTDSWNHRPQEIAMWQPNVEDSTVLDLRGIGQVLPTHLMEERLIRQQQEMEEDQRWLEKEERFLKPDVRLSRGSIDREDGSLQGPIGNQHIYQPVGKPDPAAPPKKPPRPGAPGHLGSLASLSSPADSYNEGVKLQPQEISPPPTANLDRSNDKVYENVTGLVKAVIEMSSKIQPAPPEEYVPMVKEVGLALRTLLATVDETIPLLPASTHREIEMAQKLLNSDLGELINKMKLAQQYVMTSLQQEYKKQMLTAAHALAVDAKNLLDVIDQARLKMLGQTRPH

For C[C@]1(C(=O)NCc2ccccc2)c2ccccc2C(=O)N(Cc2cc(C(F)(F)F)cc(C(F)(F)F)c2)[C@H]1c1ccc(CO)cc1, the composite z-score (Albumin (Bos taurus)) was 0.157, the composite Z-score [1] was -0.471 (inactive) and the composite z-score [2] was 0.154. It also gave a composite z-score [3] of 0.0827, a composite z-score [4] of 0.529 and a composite z-score [5] of 0.9. It also gave a composite z-score [6] of 0.158, a composite z-score (Sam68 (KHDRBS1)) of 1.3 and a composite z-score [7] of 0.242. It also gave a composite z-score [8] of 0.677, a composite z-score [9] of -0.152 and a composite z-score [10] of 1.19. It also gave a composite z-score [11] of 0.415, a composite z-score [12] of 0.749 and a composite z-score [13] of 1.34. The composite z-score [14] was 1.72, the z-score [15] was 0.195 and the composite z-score (Lefty1) was 0.221. For the same compound, the composite z-score [16] was 0.322 and the z-score [17] was -0.543 (inactive).

With CCOC(=O)C[C@H]1[C@H](OC(=O)Cc2ccc3c(c2)OCO3)[C@@H](NC(=O)CC(C)C)c2cc(OCCCO)ccc2N1C(=O)c1ccccc1 the composite z-score (Albumin (Bos taurus)) was 0.842, the composite Z-score [1] was 0.312 (inactive) and the composite z-score [2] was -0.0682. For the same compound, the composite z-score [3] was 0.0972, the composite z-score [4] was 0.186 and the composite z-score [5] was 0.41. For the same compound, the composite z-score [6] was -0.0777, the composite z-score (Sam68 (KHDRBS1)) was 0.562 and the composite z-score [7] was 0.133. For the same compound, the composite z-score [8] was -1.14, the composite z-score [9] was -0.314 and the composite z-score [10] was 0.157. The composite z-score [11] was 0.344, the composite z-score [12] was 0.165 and the composite z-score [13] was 0.45. For the same compound, the composite z-score [14] was 0.503, the z-score [15] was 1.91 and the composite z-score (Lefty1) was 0.492. For the same compound, the composite z-score [16] was 0.0122 and the z-score [17] was -1.26 (inactive).

In the case of N#Cc1ccc(NN2C(C(O)c3ccc(I)cc3)C=CC3C(=O)N(c4ccccc4)C(=O)C32)cc1 (stereo not given), the composite z-score (Albumin (Bos taurus)) is reported as 0.946, the composite Z-score [1] is reported as 0.128 (inactive) and the composite z-score [2] is reported as 0.212. The composite z-score [3] was 0.139, the composite z-score [4] was 0.74 and the composite z-score [5] was 2.21. For the same compound, the composite z-score [6] was -0.809, the composite z-score (Sam68 (KHDRBS1)) was 1.29 and the composite z-score [7] was -0.389. The composite z-score [8] was 1.12, the composite z-score [9] was 1.33 and the composite z-score [10] was 1.25. It also gave a composite z-score [11] of 0.945, a composite z-score [12] of 0.945 and a composite z-score [13] of 0.402. For the same compound, the composite z-score [14] was -0.194, the z-score [15] was 1.96 and the composite z-score (Lefty1) was -0.491. The composite z-score [16] was 1.3 and the z-score [17] was 0.628 (inactive).

For COCCCNC(=O)[C@@]1(c2ccc([N+](=O)[O-])cc2)CC(=O)N(C2CCCCC2)[C@@H]1c1ccc(CO)cc1, the composite z-score (Albumin (Bos taurus)) was 0.502, the composite Z-score [1] was -0.0867 (inactive) and the composite z-score [2] was -0.391. For the same compound, the composite z-score [3] was -0.272, the composite z-score [4] was 0.672 and the composite z-score [5] was 2.28. It also gave a composite z-score [6] of 1.63, a composite z-score (Sam68 (KHDRBS1)) of 0.0163 and a composite z-score [7] of -0.264. The composite z-score [8] was -0.194, the composite z-score [9] was 1.13 and the composite z-score [10] was 0.542. For the same compound, the composite z-score [11] was 0.643, the composite z-score [12] was -0.523 and the composite z-score [13] was -0.0809. The composite z-score [14] was 0.269, the z-score [15] was 0.612 and the composite z-score (Lefty1) was -1.4. The composite z-score [16] was -0.273 and the z-score [17] was -0.501 (inactive).

In the case of CSCC[C@@H]1NC(=O)CC=C[C@@H](C)COC(=O)[C@H](CCSC)NC(=O)CC=C[C@@H](C)COC1=O, the composite z-score (Albumin (Bos taurus)) is reported as -0.767, the composite Z-score [1] is reported as 0.559 (inactive) and the composite z-score [2] is reported as -0.205. It also gave a composite z-score [3] of -0.135, a composite z-score [4] of -0.342 and a composite z-score [5] of -0.45. For the same compound, the composite z-score [6] was -0.524, the composite z-score (Sam68 (KHDRBS1)) was -0.32 and the composite z-score [7] was 1.39. For the same compound, the composite z-score [8] was -0.796, the composite z-score [9] was -0.158 and the composite z-score [10] was -0.111. For the same compound, the composite z-score [11] was -0.388, the composite z-score [12] was 0.017 and the composite z-score [13] was 0.129. For the same compound, the composite z-score [14] was 0.296, the z-score [15] was 1.01 and the composite z-score (Lefty1) was 0.531. The composite z-score [16] was -0.725 and the z-score [17] was -0.731 (inactive).
